# Experimental data reported in paper PMC7862700, “An all-to-all approach to the identification of sequence-specific readers for epigenetic DNA modifications on cytosine”.
# Experiments:
# Assay in all cases: DAPPL (digital affinity profiling via proximity ligation, sequencing); 10 mM Tris-HCl pH 7.5, 50 mM NaCl, 1 mM DTT, 4% glycerol, room temperature, 30 min; GST-TFs on glutathione beads, 16-mer random dsDNA library, 0.1% formaldehyde crosslink after washing; high values mean tight binding
# [1] = target: T1, FLI1 (Homo sapiens, UniProt Q01543 1-452); settings: protein: recombinant; tags: N-terminal GST; dsDNA, one strand shown
# T1 sequence: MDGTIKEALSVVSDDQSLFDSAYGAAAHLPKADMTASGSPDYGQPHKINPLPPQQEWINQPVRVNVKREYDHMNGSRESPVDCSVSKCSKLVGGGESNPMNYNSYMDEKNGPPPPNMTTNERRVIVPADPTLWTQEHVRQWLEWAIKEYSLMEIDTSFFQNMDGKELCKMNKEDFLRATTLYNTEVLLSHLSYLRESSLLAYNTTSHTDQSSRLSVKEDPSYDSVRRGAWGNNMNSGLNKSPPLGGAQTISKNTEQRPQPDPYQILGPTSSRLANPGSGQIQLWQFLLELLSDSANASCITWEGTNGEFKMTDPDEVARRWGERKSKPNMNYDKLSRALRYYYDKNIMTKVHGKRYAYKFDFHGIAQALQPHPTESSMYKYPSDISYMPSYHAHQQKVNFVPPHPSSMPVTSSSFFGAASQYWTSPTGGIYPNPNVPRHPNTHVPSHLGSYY
# Outline: (§1)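 Human transcription factors were made in yeast as GST fusions, captured on glutathione beads and barcoded with DNA. With a tag-only sample included, the pool was incubated with 200 nmole of a random double-stranded 16-mer DNA library in Tris/NaCl/DTT/glycerol buffer at room temperature for 30 min, then crosslinked with 0.1% formaldehyde after washing, ligated by proximity, amplified and sequenced. For binding signal, each hexamer's read frequency for a factor is divided by its frequency for the tag-only sample.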
# [2] = target: T2, ELK1 (Homo sapiens, UniProt P19419 1-428); settings: protein: recombinant; tags: N-terminal GST; dsDNA, one strand shown
# T2 sequence: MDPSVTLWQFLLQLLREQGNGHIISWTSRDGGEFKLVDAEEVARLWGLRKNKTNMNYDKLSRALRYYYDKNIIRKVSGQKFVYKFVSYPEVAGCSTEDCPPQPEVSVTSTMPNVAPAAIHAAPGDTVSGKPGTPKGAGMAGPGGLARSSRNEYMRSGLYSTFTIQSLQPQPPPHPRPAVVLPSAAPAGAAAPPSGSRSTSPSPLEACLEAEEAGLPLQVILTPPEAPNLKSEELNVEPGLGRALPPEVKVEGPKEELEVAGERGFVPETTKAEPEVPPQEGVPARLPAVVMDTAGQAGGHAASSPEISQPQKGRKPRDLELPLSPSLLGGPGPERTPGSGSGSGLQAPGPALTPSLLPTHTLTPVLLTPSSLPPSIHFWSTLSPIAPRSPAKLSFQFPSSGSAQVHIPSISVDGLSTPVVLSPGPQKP
# Outline: as §1
# [3] = target: T3, GABPA (Homo sapiens, UniProt Q06546 1-454); settings: protein: recombinant; tags: N-terminal GST; dsDNA, one strand shown
# T3 sequence: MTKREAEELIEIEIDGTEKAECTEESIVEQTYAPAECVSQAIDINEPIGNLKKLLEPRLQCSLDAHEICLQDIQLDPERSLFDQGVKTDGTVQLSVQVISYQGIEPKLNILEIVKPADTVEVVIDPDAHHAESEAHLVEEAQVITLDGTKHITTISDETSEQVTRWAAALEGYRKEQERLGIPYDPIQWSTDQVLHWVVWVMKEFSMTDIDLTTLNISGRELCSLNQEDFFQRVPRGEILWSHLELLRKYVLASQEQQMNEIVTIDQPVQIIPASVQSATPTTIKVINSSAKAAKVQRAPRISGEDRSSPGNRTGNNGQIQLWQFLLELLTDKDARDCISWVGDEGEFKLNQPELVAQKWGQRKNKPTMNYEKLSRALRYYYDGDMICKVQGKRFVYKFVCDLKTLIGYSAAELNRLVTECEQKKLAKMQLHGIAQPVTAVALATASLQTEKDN
# Outline: as §1
# [4] = target: T4, ERG (Homo sapiens, UniProt P11308 1-479); settings: protein: recombinant; tags: N-terminal GST; dsDNA, one strand shown
# T4 sequence: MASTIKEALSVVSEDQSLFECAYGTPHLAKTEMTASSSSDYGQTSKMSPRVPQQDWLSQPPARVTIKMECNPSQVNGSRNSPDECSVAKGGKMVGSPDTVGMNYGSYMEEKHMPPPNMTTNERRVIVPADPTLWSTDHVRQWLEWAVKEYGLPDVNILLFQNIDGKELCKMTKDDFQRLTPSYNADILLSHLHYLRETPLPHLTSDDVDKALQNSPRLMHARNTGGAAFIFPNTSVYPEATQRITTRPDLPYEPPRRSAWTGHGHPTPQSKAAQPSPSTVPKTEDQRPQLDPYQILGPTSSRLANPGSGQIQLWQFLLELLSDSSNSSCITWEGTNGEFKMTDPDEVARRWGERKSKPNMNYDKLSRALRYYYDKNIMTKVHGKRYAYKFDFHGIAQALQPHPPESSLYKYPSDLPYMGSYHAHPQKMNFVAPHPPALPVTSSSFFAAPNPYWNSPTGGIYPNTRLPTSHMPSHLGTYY
# Outline: as §1
# [5] = target: ELF1 (Homo sapiens, UniProt P32519 1-619); settings: protein: recombinant; tags: N-terminal GST; dsDNA, one strand shown
# ELF1, sequence (P32519 whole entry): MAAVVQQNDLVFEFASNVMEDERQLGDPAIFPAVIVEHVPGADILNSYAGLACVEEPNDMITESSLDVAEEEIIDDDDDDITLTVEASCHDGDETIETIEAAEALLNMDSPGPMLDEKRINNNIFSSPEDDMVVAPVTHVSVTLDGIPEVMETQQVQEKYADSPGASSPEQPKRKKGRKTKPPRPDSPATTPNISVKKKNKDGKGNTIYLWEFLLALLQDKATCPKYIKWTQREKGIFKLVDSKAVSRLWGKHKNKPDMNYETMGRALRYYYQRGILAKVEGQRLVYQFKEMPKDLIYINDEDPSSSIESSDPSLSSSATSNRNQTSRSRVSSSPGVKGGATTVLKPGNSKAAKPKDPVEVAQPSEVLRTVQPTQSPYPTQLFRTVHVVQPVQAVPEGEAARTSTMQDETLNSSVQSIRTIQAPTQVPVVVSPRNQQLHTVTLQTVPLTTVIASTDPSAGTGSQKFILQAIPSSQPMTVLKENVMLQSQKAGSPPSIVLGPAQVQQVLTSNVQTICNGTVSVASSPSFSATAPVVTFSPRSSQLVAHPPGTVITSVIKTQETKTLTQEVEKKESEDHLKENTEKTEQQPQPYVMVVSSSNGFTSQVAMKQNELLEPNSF
# Outline: as §1
# [6] = target: T5, EHF (Homo sapiens, UniProt Q9NZC4 1-300); settings: protein: recombinant; tags: N-terminal GST; dsDNA, one strand shown
# T5 sequence: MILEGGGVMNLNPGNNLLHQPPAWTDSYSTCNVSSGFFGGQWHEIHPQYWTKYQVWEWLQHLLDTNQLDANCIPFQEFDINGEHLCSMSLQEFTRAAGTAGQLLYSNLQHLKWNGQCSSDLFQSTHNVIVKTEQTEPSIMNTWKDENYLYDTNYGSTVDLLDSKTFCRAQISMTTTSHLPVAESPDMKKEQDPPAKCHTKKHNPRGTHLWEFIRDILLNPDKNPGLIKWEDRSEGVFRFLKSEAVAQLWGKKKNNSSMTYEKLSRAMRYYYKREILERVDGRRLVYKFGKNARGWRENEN
# Outline: as §1
# [7] = target: SPI1 (Homo sapiens, UniProt P17947 1-270); settings: protein: recombinant; tags: N-terminal GST; dsDNA, one strand shown
# Outline: as §1
# [8] = target: SPIB (Homo sapiens, UniProt Q01892 1-262); settings: protein: recombinant; tags: N-terminal GST; dsDNA, one strand shown
# SPIB, sequence (Q01892 whole entry): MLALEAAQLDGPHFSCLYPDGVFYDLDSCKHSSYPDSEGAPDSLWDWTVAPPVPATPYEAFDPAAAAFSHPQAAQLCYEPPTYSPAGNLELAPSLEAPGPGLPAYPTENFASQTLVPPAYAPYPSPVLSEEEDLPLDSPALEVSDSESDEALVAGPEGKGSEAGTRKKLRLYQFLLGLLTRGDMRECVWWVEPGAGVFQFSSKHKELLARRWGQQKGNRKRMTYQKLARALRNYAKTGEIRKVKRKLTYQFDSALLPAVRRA
# Outline: as §1
# [9] = target: T6, ELK3 (Homo sapiens, UniProt P41970 1-407); settings: protein: recombinant; tags: N-terminal GST; dsDNA, one strand shown
# T6 sequence: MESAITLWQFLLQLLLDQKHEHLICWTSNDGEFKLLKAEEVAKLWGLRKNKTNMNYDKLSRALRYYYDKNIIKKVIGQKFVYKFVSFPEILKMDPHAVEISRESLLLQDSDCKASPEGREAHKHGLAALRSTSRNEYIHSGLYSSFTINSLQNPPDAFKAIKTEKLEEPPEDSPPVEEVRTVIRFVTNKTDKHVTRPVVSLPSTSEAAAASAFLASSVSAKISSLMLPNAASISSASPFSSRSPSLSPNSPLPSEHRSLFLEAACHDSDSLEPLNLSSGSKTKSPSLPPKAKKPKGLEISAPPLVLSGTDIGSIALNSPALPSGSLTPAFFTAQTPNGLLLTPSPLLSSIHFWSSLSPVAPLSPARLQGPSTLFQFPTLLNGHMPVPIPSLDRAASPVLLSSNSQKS
# Outline: as §1
# [10] = target: T7, FEV (Homo sapiens, UniProt Q99581 1-238); settings: protein: recombinant; tags: N-terminal GST; dsDNA, one strand shown
# T7 sequence: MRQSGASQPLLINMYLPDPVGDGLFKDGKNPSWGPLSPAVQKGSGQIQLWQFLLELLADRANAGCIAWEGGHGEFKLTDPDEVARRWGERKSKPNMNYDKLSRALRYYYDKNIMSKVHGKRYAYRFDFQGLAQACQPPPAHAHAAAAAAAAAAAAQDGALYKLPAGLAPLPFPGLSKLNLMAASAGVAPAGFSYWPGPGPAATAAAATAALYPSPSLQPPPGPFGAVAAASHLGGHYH
# Outline: as §1
# [11] = target: ETV5 (Homo sapiens, UniProt P41161 1-510); settings: protein: recombinant; tags: N-terminal GST; dsDNA, one strand shown
# ETV5, sequence (P41161 whole entry): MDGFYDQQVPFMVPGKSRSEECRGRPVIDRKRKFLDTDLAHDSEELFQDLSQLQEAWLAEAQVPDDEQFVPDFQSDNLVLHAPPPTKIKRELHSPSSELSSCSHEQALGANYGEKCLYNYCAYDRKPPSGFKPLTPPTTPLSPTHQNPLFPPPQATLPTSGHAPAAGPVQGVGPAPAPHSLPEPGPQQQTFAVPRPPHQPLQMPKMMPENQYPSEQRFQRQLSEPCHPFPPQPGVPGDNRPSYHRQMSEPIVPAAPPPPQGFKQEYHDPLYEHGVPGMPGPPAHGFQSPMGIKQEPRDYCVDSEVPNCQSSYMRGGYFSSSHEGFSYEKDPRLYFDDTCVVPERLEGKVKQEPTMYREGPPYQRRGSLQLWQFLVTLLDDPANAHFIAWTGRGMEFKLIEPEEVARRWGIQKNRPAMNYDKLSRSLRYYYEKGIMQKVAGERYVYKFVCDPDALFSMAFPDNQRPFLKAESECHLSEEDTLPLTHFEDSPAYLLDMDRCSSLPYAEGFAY
# Outline: as §1
# [12] = target: HSF1 (Homo sapiens, UniProt Q00613 1-529); settings: protein: recombinant; tags: N-terminal GST; chain copies: 3; dsDNA, one strand shown
# HSF1, sequence (Q00613 whole entry): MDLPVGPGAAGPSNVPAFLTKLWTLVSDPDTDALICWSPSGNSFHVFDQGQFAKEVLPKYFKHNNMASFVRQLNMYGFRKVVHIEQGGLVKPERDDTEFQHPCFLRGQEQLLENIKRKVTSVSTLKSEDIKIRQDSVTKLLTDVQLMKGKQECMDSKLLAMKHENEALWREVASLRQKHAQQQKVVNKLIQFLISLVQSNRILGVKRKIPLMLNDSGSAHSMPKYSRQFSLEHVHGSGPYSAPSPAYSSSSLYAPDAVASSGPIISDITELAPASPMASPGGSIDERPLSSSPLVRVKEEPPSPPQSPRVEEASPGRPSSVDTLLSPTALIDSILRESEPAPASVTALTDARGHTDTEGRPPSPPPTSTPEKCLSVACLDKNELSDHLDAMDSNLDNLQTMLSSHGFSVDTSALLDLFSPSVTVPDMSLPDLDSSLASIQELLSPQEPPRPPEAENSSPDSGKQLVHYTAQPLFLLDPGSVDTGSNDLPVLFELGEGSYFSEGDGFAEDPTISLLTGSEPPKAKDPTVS
# Outline: as §1
# [13] = target: T8, SPIC (Homo sapiens, UniProt Q8N5J4 1-248); settings: protein: recombinant; tags: N-terminal GST; dsDNA, one strand shown
# T8 sequence: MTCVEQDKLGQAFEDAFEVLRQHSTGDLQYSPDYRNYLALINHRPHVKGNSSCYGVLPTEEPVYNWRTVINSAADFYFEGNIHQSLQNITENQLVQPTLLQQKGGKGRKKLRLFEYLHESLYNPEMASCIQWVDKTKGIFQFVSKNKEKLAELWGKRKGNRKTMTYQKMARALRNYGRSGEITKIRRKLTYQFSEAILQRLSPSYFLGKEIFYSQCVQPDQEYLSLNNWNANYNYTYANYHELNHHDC
# Outline: as §1
# [14] = target: ELF4 (Homo sapiens, UniProt Q99607 1-663); settings: protein: recombinant; tags: N-terminal GST; dsDNA, one strand shown
# ELF4, sequence (Q99607 whole entry): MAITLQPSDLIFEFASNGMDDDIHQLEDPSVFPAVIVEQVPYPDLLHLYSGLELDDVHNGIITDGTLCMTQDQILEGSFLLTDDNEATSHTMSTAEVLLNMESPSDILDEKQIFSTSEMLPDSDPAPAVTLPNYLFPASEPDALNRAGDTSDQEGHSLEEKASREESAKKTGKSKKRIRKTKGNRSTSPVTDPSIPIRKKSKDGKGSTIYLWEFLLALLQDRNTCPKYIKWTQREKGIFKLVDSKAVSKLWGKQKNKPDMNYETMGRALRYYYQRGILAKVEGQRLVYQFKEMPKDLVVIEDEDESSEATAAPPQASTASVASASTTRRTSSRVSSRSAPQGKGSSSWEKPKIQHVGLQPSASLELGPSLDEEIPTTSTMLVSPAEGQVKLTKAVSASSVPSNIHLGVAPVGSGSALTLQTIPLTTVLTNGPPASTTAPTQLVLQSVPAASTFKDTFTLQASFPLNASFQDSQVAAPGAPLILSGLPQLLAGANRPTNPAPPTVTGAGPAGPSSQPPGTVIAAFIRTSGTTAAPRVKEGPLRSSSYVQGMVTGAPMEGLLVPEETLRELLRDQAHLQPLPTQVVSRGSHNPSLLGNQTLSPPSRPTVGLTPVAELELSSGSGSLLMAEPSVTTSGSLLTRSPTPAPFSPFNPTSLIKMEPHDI
# Outline: as §1
# [15] = target: T9, ELK4 (Homo sapiens, UniProt P28324-2 1-405); settings: protein: recombinant; tags: N-terminal GST; dsDNA, one strand shown
# T9 sequence: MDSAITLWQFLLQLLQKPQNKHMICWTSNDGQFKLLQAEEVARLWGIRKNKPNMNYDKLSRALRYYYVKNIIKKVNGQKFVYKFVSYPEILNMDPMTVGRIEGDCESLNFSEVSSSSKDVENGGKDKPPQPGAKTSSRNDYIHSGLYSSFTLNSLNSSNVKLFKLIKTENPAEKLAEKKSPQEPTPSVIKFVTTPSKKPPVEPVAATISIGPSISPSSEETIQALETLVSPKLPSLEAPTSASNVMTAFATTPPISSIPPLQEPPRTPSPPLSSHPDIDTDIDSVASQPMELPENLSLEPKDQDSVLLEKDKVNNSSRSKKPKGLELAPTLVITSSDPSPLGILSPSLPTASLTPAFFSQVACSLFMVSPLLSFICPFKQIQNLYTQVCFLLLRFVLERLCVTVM
# Outline: as §1
# [16] = target: T10, ETV2 (Homo sapiens, UniProt O00321 1-342); settings: protein: recombinant; tags: N-terminal GST; dsDNA, one strand shown
# T10 sequence: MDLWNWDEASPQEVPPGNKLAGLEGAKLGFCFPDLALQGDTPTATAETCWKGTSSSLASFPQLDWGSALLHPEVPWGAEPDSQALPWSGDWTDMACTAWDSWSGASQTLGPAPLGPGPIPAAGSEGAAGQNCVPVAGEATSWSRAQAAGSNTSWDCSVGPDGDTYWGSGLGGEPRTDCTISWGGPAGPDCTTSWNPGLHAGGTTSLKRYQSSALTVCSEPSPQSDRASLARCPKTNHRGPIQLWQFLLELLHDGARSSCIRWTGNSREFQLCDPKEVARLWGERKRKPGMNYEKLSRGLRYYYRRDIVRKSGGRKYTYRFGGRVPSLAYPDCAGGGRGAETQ
# Outline: as §1
# [17] = target: T11, ELF3 (Homo sapiens, UniProt P78545 1-371); settings: protein: recombinant; tags: N-terminal GST; dsDNA, one strand shown
# T11 sequence: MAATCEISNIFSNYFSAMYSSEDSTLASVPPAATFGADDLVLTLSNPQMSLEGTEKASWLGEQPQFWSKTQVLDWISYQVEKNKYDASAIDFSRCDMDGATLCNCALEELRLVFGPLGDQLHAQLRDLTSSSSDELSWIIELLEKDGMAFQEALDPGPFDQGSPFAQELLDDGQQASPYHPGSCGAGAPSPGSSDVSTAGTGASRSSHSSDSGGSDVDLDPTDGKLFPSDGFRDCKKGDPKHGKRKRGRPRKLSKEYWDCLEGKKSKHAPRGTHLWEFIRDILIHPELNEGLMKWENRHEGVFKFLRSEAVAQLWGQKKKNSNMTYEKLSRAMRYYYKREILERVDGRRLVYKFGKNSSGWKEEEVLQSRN
# Outline: as §1
# [18] = target: CRX (Homo sapiens, UniProt O43186 1-299); settings: protein: recombinant; tags: N-terminal GST; dsDNA, one strand shown
# CRX, sequence (O43186 whole entry): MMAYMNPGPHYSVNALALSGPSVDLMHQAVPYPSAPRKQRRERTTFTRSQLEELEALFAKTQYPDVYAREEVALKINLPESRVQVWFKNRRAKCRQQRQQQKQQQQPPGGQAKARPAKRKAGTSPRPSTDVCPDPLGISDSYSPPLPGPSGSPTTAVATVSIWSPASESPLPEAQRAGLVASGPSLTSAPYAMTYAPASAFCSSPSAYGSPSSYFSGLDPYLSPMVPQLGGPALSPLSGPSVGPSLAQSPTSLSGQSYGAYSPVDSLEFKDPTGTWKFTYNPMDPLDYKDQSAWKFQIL
# Outline: as §1
# [19] = target: ETV1 (Homo sapiens, UniProt P50549 1-477); settings: protein: recombinant; tags: N-terminal GST; dsDNA, one strand shown
# ETV1, sequence (P50549 whole entry): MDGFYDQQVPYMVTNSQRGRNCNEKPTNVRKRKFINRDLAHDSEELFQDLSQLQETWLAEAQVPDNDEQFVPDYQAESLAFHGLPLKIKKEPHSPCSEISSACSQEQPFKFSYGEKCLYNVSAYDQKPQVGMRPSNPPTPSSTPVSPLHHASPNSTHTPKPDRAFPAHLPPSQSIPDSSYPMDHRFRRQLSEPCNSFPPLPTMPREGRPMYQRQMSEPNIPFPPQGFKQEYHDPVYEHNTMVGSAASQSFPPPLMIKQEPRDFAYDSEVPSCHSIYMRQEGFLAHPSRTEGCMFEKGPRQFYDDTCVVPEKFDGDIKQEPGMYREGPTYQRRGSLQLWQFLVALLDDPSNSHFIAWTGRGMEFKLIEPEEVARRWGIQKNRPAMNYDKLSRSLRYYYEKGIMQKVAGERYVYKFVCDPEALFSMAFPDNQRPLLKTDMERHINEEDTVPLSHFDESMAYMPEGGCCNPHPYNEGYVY
# Outline: as §1
sequence,measurement,setting,value
GCGCTT,binding signal,[1],"1.31 fold enrichment (6-mer frequency, TF over GST control)"
same,binding signal,[2],"1.36 fold enrichment (6-mer frequency, TF over GST control)"
same,binding signal,[3],"1.32 fold enrichment (6-mer frequency, TF over GST control)"
same,binding signal,[4],"1.24 fold enrichment (6-mer frequency, TF over GST control)"
same,binding signal,[5],"1.31 fold enrichment (6-mer frequency, TF over GST control)"
same,binding signal,[6],"1.31 fold enrichment (6-mer frequency, TF over GST control)"
same,binding signal,[7],"1.2 fold enrichment (6-mer frequency, TF over GST control)"
same,binding signal,[8],"1.45 fold enrichment (6-mer frequency, TF over GST control)"
same,binding signal,[9],"1.31 fold enrichment (6-mer frequency, TF over GST control)"
same,binding signal,[10],"1.37 fold enrichment (6-mer frequency, TF over GST control)"
same,binding signal,[11],"1.29 fold enrichment (6-mer frequency, TF over GST control)"
same,binding signal,[12],"1.16 fold enrichment (6-mer frequency, TF over GST control)"
same,binding signal,[13],"1.26 fold enrichment (6-mer frequency, TF over GST control)"
same,binding signal,[14],"1.24 fold enrichment (6-mer frequency, TF over GST control)"
same,binding signal,[15],"1.36 fold enrichment (6-mer frequency, TF over GST control)"
same,binding signal,[16],"1.12 fold enrichment (6-mer frequency, TF over GST control)"
same,binding signal,[17],"1.04 fold enrichment (6-mer frequency, TF over GST control)"
same,binding signal,[18],"1.39 fold enrichment (6-mer frequency, TF over GST control)"
same,binding signal,[19],"1.3 fold enrichment (6-mer frequency, TF over GST control)"
